Structures are written as SMILES. Where “and” joins values, the source holds several entries; their conditions need not be identical. Identical values can stand only once. More than one record can exist for a structure, and the calls need not agree. Calls of active or inactive are those of the source. How the source made its calls: active means hit-call score of the fitted dose curve at least 0.9, where 1 is the maximum; inactive means score below 0.9.

These results are taken from PubChem BioAssay (EPA / NIEHS).

Experiment [1] addresses Bile acid receptor (Homo sapiens) (UniProt Q96RI1). Put plainly: ATG_IR1_CIS: Attagene CIS-FACTORIAL HepG2 Assay for human Nuclear Receptor Subfamily 1 Group H Member 4 (NR1H4), IR1 submotif (AID 2282946). Conditions: IR1 reporter transcription, actives raise or lower the signal. In outline: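 Transient MRTU transfection, HepG2; 24 h dosing; RNA → RT-PCR → 6-FAM primer extension → HpaI digest → capillary electrophoresis fluorescence. Gain/loss of signal fitted relative to DMSO.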

The nature of experiment [2]: ATG_GRE_CIS: Attagene CIS-FACTORIAL HepG2 Assay for human Glucocorticoid Response Elements (GRE) (AID 2282947). Conditions: HepG2 GRE cis-reporter, Attagene multiplex mRNA; actives raise or lower the signal. In a few lines:
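Following 24 h chemical exposure of transiently transfected HepG2 cells, total RNA was reverse-transcribed and reporter cDNA amplified, fluorescently labelled and sized by capillary electrophoresis. Signal gain or loss was fitted relative to DMSO vehicle.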

Experiment [3] in a line: ATG_ISRE_CIS: Attagene CIS-FACTORIAL HepG2 Assay for human Interferon Regulatory Factor 1 (IRF1) binding to an Interferon-Stimulated Response Element (ISRE) (AID 2282948). Conditions: HepG2 ISRE cis-reporter (Attagene), mRNA transcription readout; actives raise or lower the signal. In a few lines: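 Transiently transfected HepG2 cells carrying cis-element reporter units, dosed 24 hours. Reporter mRNA quantified by RT-PCR, fluorescent primer extension, HpaI digestion and capillary electrophoresis. Bidirectional fitting relative to DMSO.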

Experiment [4] in a line: ATG_M_32_CIS: Attagene CIS-FACTORIAL HepG2 Assay for M32 Transcription Factor (Internal Marker) (AID 2282949).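 Further: background control marker of the multiplexed CIS panel rather than a real target.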 Conditions: HepG2 Attagene cis-factorial M32 reporter, mRNA; actives raise or lower the signal. In a few lines:
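Fluorescent capillary electrophoresis peaks of HpaI-digested, FAM-labelled RT-PCR reporter products give the signal. Source: transiently transfected human liver HepG2 cells, 24 h after chemical dosing; bidirectional fitting against DMSO.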

The nature of experiment [5]: ATG_M_06_CIS: Attagene CIS-FACTORIAL HepG2 Assay for M06 Transcription Factor (Internal Marker) (AID 2282950). Conditions: HepG2 Attagene CIS-FACTORIAL M06 internal marker reporter; actives raise or lower the signal. In outline:
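Cells (HepG2, transiently carrying cis-driven reporter units) receive chemical for 24 h before RNA isolation. Reporter cDNA is PCR-amplified, FAM-labelled by primer extension, HpaI-digested and sized on a capillary analyser.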

The target of experiment [6] is Hypoxia-inducible factor 1-alpha (Homo sapiens) (UniProt Q16665). As to the kind of experiment: ATG_HIF1a_CIS: Attagene CIS-FACTORIAL HepG2 Assay for human Hypoxia Inducible Factor 1 (HIF1A) (AID 2282951). Conditions: HepG2 Attagene cis-factorial HIF1a reporter transcription; actives raise or lower the signal. In a few lines: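 HepG2, transient cis-reporter library, 24 h dosing. RNA → RT (oligo dT) → PCR → 6-FAM primer extension → HpaI → CE. Bidirectional curve fit vs DMSO.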

Experiment [7] addresses Hepatocyte nuclear factor 6 (Homo sapiens) (UniProt Q9UBC0). As to the kind of experiment: ATG_HNF6_CIS: Attagene CIS-FACTORIAL HepG2 Assay for human Hepatocyte Nuclear Factor 6 (HNF6) (AID 2282952). Conditions: HepG2 Attagene cis-factorial HNF6 reporter transcription; actives raise or lower the signal. In a few lines: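 Reporter mRNA induction or loss in HepG2 after 24 h exposure; transient cis-MRTU transfection; fragments quantified by capillary electrophoresis; bidirectional analysis, DMSO as negative control.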

The target in experiment [8] is Heat shock factor protein 1 (Homo sapiens) (UniProt Q00613). Put plainly: ATG_HSE_CIS: Attagene CIS-FACTORIAL HepG2 Assay for human Heat Shock Transcription Factor 1 (HSE) (AID 2282953). Conditions: HepG2 HSE cis-reporter, Attagene RNA transcription; actives raise or lower the signal. In outline: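 Liver-derived HepG2 cells carry transiently introduced multiple reporter units governed by cis promoters. Reporter RNA measured 24 h post-dose through reverse transcription, PCR amplification, fluorescent labelling and capillary electrophoresis, normalised to DMSO.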

The nature of experiment [9]: ATG_MRE_CIS: Attagene CIS-FACTORIAL HepG2 Assay for human Metal Responsive Element (MRE) (AID 2282954). Conditions: HepG2 MRE cis-reporter transcription, Attagene multiplex; actives raise or lower the signal. In outline: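 Step one: transfect HepG2 with cis-regulated reporter units. Step two: dose 24 h. Step three: isolate RNA, RT-PCR, 6-FAM label, HpaI digest, capillary electrophoresis. Fit bidirectionally to DMSO.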

Experiment [10] in a line: ATG_PBREM_CIS: Attagene CIS-FACTORIAL HepG2 Assay for human Phenobarbital-responsive Enhancer Module (PBREM) (AID 2282955). Conditions: HepG2 PBREM cis-reporter, Attagene multiplexed transcription; actives raise or lower the signal. In outline:
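HepG2, transient MRTU transfection, 24 h dosing; RNA → oligo(dT) RT → PCR → 6-FAM extension → HpaI → CE. Bidirectional fit vs DMSO.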

Heat shock factor protein 1 (Homo sapiens), sequence (Q00613 whole entry, looked up): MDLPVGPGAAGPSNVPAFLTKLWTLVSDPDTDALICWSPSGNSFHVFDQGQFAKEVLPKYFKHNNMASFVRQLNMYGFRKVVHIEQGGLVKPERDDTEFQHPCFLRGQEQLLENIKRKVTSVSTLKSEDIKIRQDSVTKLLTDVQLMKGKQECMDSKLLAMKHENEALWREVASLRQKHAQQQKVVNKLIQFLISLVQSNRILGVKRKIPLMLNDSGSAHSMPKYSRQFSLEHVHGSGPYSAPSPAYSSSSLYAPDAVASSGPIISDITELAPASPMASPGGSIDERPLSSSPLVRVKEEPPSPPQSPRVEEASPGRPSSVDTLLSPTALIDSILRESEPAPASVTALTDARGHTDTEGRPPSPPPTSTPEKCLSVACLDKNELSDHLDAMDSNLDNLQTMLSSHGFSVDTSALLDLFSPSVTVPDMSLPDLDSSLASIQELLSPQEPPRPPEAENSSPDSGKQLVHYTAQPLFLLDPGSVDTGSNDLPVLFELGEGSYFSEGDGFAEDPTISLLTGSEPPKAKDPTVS
Hypoxia-inducible factor 1-alpha (Homo sapiens), sequence (Q16665 whole entry, looked up): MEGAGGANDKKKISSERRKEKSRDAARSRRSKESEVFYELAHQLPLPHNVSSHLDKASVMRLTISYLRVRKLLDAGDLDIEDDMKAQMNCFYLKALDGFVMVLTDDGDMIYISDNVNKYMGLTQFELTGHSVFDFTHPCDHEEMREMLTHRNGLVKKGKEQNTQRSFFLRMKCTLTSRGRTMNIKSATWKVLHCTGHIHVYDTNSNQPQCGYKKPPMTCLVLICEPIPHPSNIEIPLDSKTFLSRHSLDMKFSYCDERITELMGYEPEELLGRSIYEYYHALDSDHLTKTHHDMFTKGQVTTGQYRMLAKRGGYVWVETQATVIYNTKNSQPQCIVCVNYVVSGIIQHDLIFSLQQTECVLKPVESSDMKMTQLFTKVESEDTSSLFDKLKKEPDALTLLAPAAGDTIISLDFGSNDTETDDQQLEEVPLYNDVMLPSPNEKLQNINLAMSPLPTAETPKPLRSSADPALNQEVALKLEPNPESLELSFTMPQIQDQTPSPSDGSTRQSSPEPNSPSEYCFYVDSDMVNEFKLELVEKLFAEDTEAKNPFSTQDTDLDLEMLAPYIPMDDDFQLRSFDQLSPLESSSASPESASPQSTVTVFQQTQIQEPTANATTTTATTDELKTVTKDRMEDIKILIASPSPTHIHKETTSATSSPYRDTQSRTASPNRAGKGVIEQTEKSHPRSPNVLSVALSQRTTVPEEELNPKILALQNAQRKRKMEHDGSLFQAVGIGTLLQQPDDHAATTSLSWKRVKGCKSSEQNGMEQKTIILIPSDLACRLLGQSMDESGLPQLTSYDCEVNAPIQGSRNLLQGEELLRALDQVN
Bile acid receptor (Homo sapiens), sequence (Q96RI1 whole entry, looked up): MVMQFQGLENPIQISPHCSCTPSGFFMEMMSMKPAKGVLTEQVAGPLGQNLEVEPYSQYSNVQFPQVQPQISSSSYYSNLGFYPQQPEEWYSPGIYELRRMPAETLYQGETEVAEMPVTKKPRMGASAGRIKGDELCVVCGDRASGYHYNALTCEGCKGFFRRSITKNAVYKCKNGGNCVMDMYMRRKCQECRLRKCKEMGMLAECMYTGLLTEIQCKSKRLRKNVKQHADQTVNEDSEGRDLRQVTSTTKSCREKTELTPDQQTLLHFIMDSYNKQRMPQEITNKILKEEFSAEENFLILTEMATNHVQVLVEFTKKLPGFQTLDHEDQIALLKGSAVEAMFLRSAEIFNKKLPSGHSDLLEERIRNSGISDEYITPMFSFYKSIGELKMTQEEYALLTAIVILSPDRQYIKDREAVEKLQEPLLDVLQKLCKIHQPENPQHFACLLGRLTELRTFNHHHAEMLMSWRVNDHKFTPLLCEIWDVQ
Hepatocyte nuclear factor 6 (Homo sapiens), sequence (Q9UBC0 whole entry, looked up, the tested form may be a part): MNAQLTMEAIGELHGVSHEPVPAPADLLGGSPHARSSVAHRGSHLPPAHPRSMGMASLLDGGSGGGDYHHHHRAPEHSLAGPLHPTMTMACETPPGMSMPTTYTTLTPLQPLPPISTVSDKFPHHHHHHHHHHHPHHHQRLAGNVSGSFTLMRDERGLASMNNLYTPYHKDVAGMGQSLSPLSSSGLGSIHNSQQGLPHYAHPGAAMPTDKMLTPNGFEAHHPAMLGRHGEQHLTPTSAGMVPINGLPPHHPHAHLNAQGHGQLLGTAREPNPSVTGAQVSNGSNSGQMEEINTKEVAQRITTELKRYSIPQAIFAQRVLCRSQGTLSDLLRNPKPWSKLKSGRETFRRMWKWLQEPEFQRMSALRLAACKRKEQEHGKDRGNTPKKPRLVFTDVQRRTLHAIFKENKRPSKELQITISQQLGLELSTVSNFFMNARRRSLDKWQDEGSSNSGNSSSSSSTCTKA

Turning to `FC(F)(F)COC(OCC(F)(F)F)OCC(F)(F)F`, the result in [1], in experiment [2], in [3], in [4], in [5] and in [6] was inactive. In addition, the call in experiment [7], in experiment [8], in [9] and in experiment [10] was inactive.

By AC50 is commonly meant the midpoint of the concentration-response curve, whichever way the signal moves. Consider `COc1cc2c(c(OC)c1OC)-c1ccc(OC)c(=O)cc1[C@@H](NC(C)=O)CC2`, for which the AC50 in experiment [1] is 0.0925 µM (active); in experiment [6] it was 0.619 µM (active). Moreover, the compound was called inactive in [2], in experiment [3], in experiment [4], in experiment [5], in experiment [7] and in experiment [8]. Besides, the outcome in [9] was inactive.

In the case of `C[C@@H](Oc1ccc(CNC(=O)c2cccnc2Oc2ccc3c(c2)OCO3)c(F)c1)C(=O)O`, the compound was called inactive in experiment [1], in [2], in experiment [3], in experiment [4], in experiment [5] and in experiment [6]. Besides, the compound was called inactive in [7], in experiment [8], in experiment [9] and in experiment [10].

In the case of `FC(F)C(F)(F)COCC1CO1` (stereo not given), the compound was called inactive in experiment [1], in experiment [2], in experiment [3], in experiment [4], in experiment [5] and in [6]. Also, the result in experiment [7], in [8], in [9] and in [10] was inactive.

On to `NCC(F)(F)C(F)(F)C(F)(F)C(F)(F)F`, for which the call in [1], in experiment [2], in experiment [3], in experiment [4], in [5] and in [6] was inactive. Also, the call in experiment [7], in [8], in experiment [9] and in [10] was inactive.

For `Cc1nc(-c2ccccn2)ncc1C(=O)Nn1cc(C)c2cc(F)ccc21`, the result in experiment [1], in experiment [2], in experiment [3], in experiment [4], in experiment [5] and in experiment [7] was inactive. Further, the compound was called inactive in experiment [8], in experiment [9] and in experiment [10]. In experiment [6], the concentration at half-maximal activity (AC50) is 48 µM (active).

For the compound `S=P(N1CC1)(N1CC1)N1CC1`, the compound was classed as inactive in experiment [1], in experiment [2], in [3], in experiment [4], in [5] and in experiment [6]. For the same compound, the result in [7], in [8], in experiment [9] and in experiment [10] was inactive.

Regarding `FC(F)(F)C(F)(F)C(F)(F)C(F)(F)C(F)(F)C(F)(F)I`, the result in experiment [1], in experiment [2], in [3], in [4], in [5] and in experiment [6] was inactive. The call in experiment [7], in experiment [8], in experiment [9] and in experiment [10] was inactive.

Regarding `COc1cc(C(C)C)c2c(c1)S(=O)(=O)N(COc1cc(=O)n3cccc(OCCN4CCCCC4)c3n1)C2=O`, the outcome in experiment [1], in experiment [4] and in [10] was inactive. Further, the half-maximal activity concentration (AC50) in [2] was 4.22 µM (active); in experiment [3], 5.08 µM (active); in experiment [5], 12.3 µM (active); in experiment [6], 5.04 µM (active); in experiment [7], 13.9 µM (active); in [8], 2.75 µM (active). In experiment [9], the AC50 was 9.28 µM (active).

For the compound `CC(C)CC(C)O` (stereo not given), the compound was called inactive in [1], in experiment [3], in experiment [4], in [5], in [6] and in experiment [7]. Besides, the outcome in experiment [8], in [9] and in [10] was inactive.

Turning to `CCOc1ccc2[nH]cc(C(=O)NCc3ccccc3)c(=O)c2n1`, the compound was classed as inactive in [1], in experiment [3], in experiment [4], in experiment [5], in experiment [6] and in experiment [7]. Moreover, the compound was classed as inactive in experiment [8], in experiment [9] and in [10].

Turning to `OC[C@H]1O[C@@](CO)(O[C@H]2O[C@H](CO)[C@@H](O)[C@H](O)[C@H]2O)[C@@H](O)[C@@H]1O`, the result in experiment [1], in experiment [3], in [4], in [5], in [6] and in [7] was inactive. In addition, the result in experiment [8], in experiment [9] and in experiment [10] was inactive.

As to `Cc1ncc([C@@H](CCCCCCc2ccc3c(n2)NCCC3)CC(=O)O)cn1`, the compound was called inactive in experiment [1], in experiment [3], in [4], in experiment [5], in experiment [6] and in experiment [7]. Moreover, the result in [8] and in experiment [9] was inactive.

Turning to `CCc1cccc(CC)c1N`, the call in [2], in [3], in [4], in [5], in experiment [6] and in [7] was inactive. Further, the call in experiment [8], in experiment [9] and in experiment [10] was inactive.

`OCCNCCO`: the outcome in experiment [2], in experiment [3], in experiment [4], in experiment [5], in experiment [6] and in experiment [7] was inactive. Besides, the outcome in experiment [8] and in [9] was inactive.

Consider `CC1(C)C(=O)N(Cl)C(=O)N1Cl`, for which the call in experiment [2], in experiment [3], in experiment [4], in [5], in experiment [6] and in [7] was inactive. In addition, the compound was classed as inactive in experiment [8] and in experiment [9].

As to `OCc1c[nH]c2ccccc12`, the compound was called inactive in experiment [1], in experiment [3], in experiment [4], in experiment [5], in [6] and in experiment [7]. In addition, the outcome in [10] was inactive. For the same compound, the AC50 in experiment [3] is 27.1 µM (active) and 140 µM (active) and 32.2 µM (active); in experiment [6] it was 2.91 µM (active) and 19.8 µM (active) and 1.45 µM (active); in [8], 176 µM (active) [middle of 5 runs]; in experiment [10] it was 5.11 µM (active) [middle of 4 runs].

Regarding `c1ccc(C(O[C@@H]2CCCN(CCc3ccc4c(c3)OCO4)C2)c2ccccc2)cc1`, the call in experiment [2], in experiment [3], in experiment [4], in [5] and in [7] was inactive. Further, the concentration at half-maximal activity (AC50) was 47.1 µM (active) in experiment [6], 55 µM (active) in [8] and 33 µM (active) in [9].

As to `CCCCCCCCCCCCCCCCOS(=O)(=O)O`, the outcome in [1], in experiment [4], in [5], in experiment [6], in experiment [7] and in experiment [8] was inactive. In experiment [10], the result was inactive. Moreover, the half-maximal activity concentration (AC50) was 22.8 µM (active) in experiment [3] and 25.4 µM (active) in [9].

Consider `CCCCCCCCCC`, for which the compound was classed as inactive in [1], in experiment [3], in experiment [4], in experiment [5], in experiment [6] and in experiment [7]. Also, the result in experiment [8] and in experiment [9] was inactive.
